From PubChem BioAssay come the findings set out here.

A short description of assay [1]: glutamate transport activators, MN-1 cells, MN-1 cell line (AID 1612).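 Note: tested at 1 µM final; 0% = mean of DMSO vehicle wells on each plate; positive means more glutamate uptake than control and negative means less.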 To be noted: MN-1 motor neuron cells, stronger effect = higher value.
Assay [2] in a line: 75Q-TubH aggregate inhibition, S. cerevisiae, yeast (AID 1616). To be noted: S. cerevisiae 75Q-TubH polyglutamine aggregation suppression; stronger effect = higher value.
Assay [3] can be described thus: compounds altering circadian rhythm period length – cell-based, LOPAC library, luminescence reporter (AID 2774; call rule not given here;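 note: values are relative to mean of DMSO wells on each plate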). To be noted: circadian reporter cells, at 7 µM, actives lie on both sides.
Assay [4] in a line: compounds altering viability of human ES cells (AID 493140; call rule not given here;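 note: cells exposed to compounds for four days before counting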). To be noted: human embryonic stem cell survival screen; stronger effect = higher value.
The subject of assay [5] is Hepatitis C virus NS3 helicase. The assay is described as follows: blockers of NS3h binding to ssDNA – biochemical, fluorescence polarization, LOPAC1280 library, primary screen (AID 687035; in the data active = inhibition above about 37%). The note with it: Purified HCV NS3 helicase, Cy5-dT15 ssDNA binding fluorescence polarization; stronger effect = higher value; concentration not given here. On the technique in general: In fluorescence polarisation assays a small probe gives low polarisation when free and higher when bound to something large.

The nature of assay [6]: compounds altering Cy5-DNA-NS3h complex signal – biochemical, LOPAC1280, artefact control for HCV NS3 helicase inhibitor project (AID 687037; call rule not given here). The note with it: Cy5-DNA-NS3h complex fluorescence interference counterscreen.
The nature of assay [7]: Wnt pathway potentiators raising nuclear beta-catenin – imaging, WNT3A-conditioned medium, mouse C2C12, NPC library, primary screen (AID 1117326; in the data active = nuclear beta-catenin stimulation mostly above about 4.2%, no sharp cut-off; inactive = mostly below about 10%). To be noted: stronger effect = higher value.
A short description of assay [8]: P. berghei load reduction in hepatocytes – cell-based, HepG2, luciferase luminescence, HepG2 viability, primary screen (AID 624349).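 Note: 100% = mean of DMSO negative control wells on the same plate.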 The note with it: P. berghei liver stage in HepG2, luciferase luminescence, concentration not given here; parasite load remaining: stronger effect = lower value; viability: measured here: HepG2 viability without parasites.
A short description of assay [9]: GFP-Q80 aggregate reduction, neuronal-like cells, cell-based, NGF-treated PC12, GFPQ80 (AID 1614).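 Note: lower means fewer inclusions and 0 means no inclusions at all.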 To be noted: PC12 NGF-treated GFP-polyQ80 inclusion reduction.

Structures are written as SMILES. Several values for one entry are separate records, joined by “and”; a condition that tells them apart may be missing. Equal values may be shown once. Activity calls are given as the source filed them. Cut-off read from the data, not from the text of the source, unless noted: active = parasite load remaining mostly below about 12% (no sharp cut-off); inactive = mostly above about 10%.

With `CC(C)COCC(CN(Cc1ccccc1)c1ccccc1)N1CCCC1` (configuration not stated), the glutamate uptake change in assay [1] stood at 12.6%. In assay [2], the aggregation suppression score stood at 1.08. Moreover, the period change in assay [3] was 0.04 h (inactive). Also, the survival in assay [4] is 5.92 (inactive). Besides, in [5], the inhibition is 0% (inactive). Moreover, the fluorescence ratio (interference) in assay [6] was 1 (inactive). The nuclear beta-catenin stimulation in assay [7] (at 10 µM) is 0.1% (inactive); in assay [7] (stimulation, at 2 µM), -1.8%.
On to `Cc1oncc1C(=O)Nc1ccc(C(F)(F)F)cc1`, for which the glutamate uptake change in [1] was found to be 8.42%. This compound yielded an aggregation suppression score in assay [2] of 0.133. The period change in [3] was 0.35 h (inactive). Besides, the survival in [4] is 6.08 (inactive). In assay [8], the parasite load remaining is 174% (inactive) and 159% (inactive) and 30% (inactive); the viability was 94.2% and 84.7% and 88.5%. The inhibition in assay [5] was -2% (inactive). In [6], the fluorescence ratio (interference) is 1 (inactive). For the same compound, the nuclear beta-catenin stimulation in assay [7] (at 10 µM) is 15.4% (inactive). Besides, the nuclear beta-catenin stimulation in [7] (stimulation, at 2 µM) worked out at 3.9%.
Turning to `Nc1ccc(C(=O)O)cc1`, the glutamate uptake change in assay [1] worked out at 15.6%. Besides, the inclusion score in [9] came to 2. The aggregation suppression score in [2] amounted to 1.25. Also, in assay [8], the parasite load remaining was 102% (inactive) and 75.6% (inactive); the viability was 74.3% and 91.3%. Moreover, the nuclear beta-catenin stimulation in [7] (at 10 µM) is -0.9% (inactive). Besides, the nuclear beta-catenin stimulation in assay [7] (stimulation, at 2 µM) was determined as 0.3%.
As to `CN(C)CCC=C1c2ccccc2C=Cc2ccccc21`, in assay [1], the glutamate uptake change is -6.52%. Further, the aggregation suppression score in [2] amounted to 1.07. The period change in assay [3] is 0.095 h (inactive). Also, in assay [4], the survival is 2.75 (inactive). Besides, the inhibition in [5] was -2% (inactive). Moreover, in [6], the fluorescence ratio (interference) is 1 (inactive). The nuclear beta-catenin stimulation in assay [7] (at 10 µM) is -1.8% (inactive); in [7] (stimulation, at 2 µM), -0.8%.
As to `CC(C)(C)CC(C)(C)c1ccc(O)c(Cc2ccc(Cl)cc2Cl)c1`, in [1], the glutamate uptake change is -22.5%. Also, in assay [2], the aggregation suppression score is 0.498. In assay [8], the parasite load remaining is 157% (inactive) and the viability came to 83.5%. Further, the nuclear beta-catenin stimulation in assay [7] (at 10 µM) is 0.1% (inactive). Further, in assay [7] (stimulation, at 2 µM), the nuclear beta-catenin stimulation was 6.3%.
For the compound `CCCCC(CC)CN=C(N)NC(N)=NCCCCCCN=C(N)NC(N)=NCC(CC)CCCC` (configuration not stated), in assay [1], the glutamate uptake change was -50.4%. Also, in [2], the aggregation suppression score was -0.456. The survival in assay [4] is 0.25 (inactive). For the same compound, in [8], the parasite load remaining was -0.04% (inactive) and -6.78% (inactive); the viability was 41.3% and 33.2%. In addition, the nuclear beta-catenin stimulation in [7] (at 10 µM) is -3.7% (inactive). For the same compound, the nuclear beta-catenin stimulation in assay [7] (stimulation, at 2 µM) was -1.8%.
As to `COc1ccc(C(=O)c2ccccc2)c(O)c1`, in assay [1], the glutamate uptake change is 5.28%. In assay [2], this compound yielded an aggregation suppression score of 0.225. Also, in assay [4], the survival was 3.25 (inactive). Also, in [8], the parasite load remaining is 175% (inactive) and 149% (inactive) and 68.3% (inactive); the viability was 96.8% and 72.8% and 91.5%. Moreover, the nuclear beta-catenin stimulation in assay [7] (at 10 µM) is 1.5% (inactive). The nuclear beta-catenin stimulation in assay [7] (stimulation, at 2 µM) turned out to be 1%.
Take `NC(N)=N/N=C/c1c(Cl)cccc1Cl`: in assay [3], the period change is 0.195 h (inactive). For the same compound, the survival in assay [4] is 17.8 (inactive). Besides, in assay [8], the parasite load remaining was 15.7% (inactive) and 61% (inactive) and 36.4% (inactive); the viability is 48.5% and 89.8% and 102%. In addition, the nuclear beta-catenin stimulation in assay [7] (at 10 µM) is -0.1% (inactive). Moreover, the nuclear beta-catenin stimulation in assay [7] (stimulation, at 2 µM) is -1.1%.
Turning to `Oc1ccc(Cl)c2cccnc12`, the glutamate uptake change in assay [1] is 42.4%. The aggregation suppression score in [2] is 0.0533. Also, the parasite load remaining in assay [8] was 109% (inactive) and 39.2% (inactive). The viability in assay [8] is 67.1% and 81.7%. Also, the nuclear beta-catenin stimulation in assay [7] (at 10 µM) was 26.2% (inactive); in assay [7] (stimulation, at 2 µM) it was 2.1%.
Consider `CCCCC1C(=O)N(c2ccccc2)N(c2ccc(O)cc2)C1=O` (configuration not stated), for which the glutamate uptake change in [1] turned out to be 5.7%. For the same compound, the aggregation suppression score in [2] is 0.77. For the same compound, the survival in [4] is 4 (inactive). Also, the parasite load remaining in assay [8] is 75.4% (inactive) and 73.9% (inactive) and 45.8% (inactive). Further, the viability in [8] was 80.4% and 71.7% and 90.8%. The nuclear beta-catenin stimulation in [7] (at 10 µM) was 66.2% (active); in assay [7] (stimulation, at 2 µM), 2.3%.

A word on the inhibition: it is the drop in the measured response relative to a control, in per cent. By viability is commonly meant a read-out of living cells in per cent, often relative to untreated cells.
